Holding throughout (assay): NCI-60 one-dose screen, 48 h (100 = growth as untreated, 0 = no growth, -100 = all killed)
What all share (details): 10 µM unless noted

For assay [1], the system named is T-47D breast.
The subject of assay [2] is BT-549 breast.
Assay [3] relates to MDA-MB-435 melanoma.
Assay [4] has as its system SW-620 colon.
The subject of assay [5] is MCF7 breast.
Assay [6] concerns HCT-116 colon.
The test system of assay [7] is HCC-2998 colon.
Assay [8] concerns KM12 colon.

The structures appear in SMILES notation. Compounds without any hit were thinned out: in the full panel of roughly 83,000, 20% have a hit.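 Method: cells in 96-well plates; compound added at one concentration; 48 h incubation; percent growth measured; values under 10 scored active.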 A number with no mark means an inactive call. Active and inactive are the calls of the source.

Turning to `Cc1noc(C)c1C(=O)OCc1coc2ccccc2c1=O`, the growth in assay [1] is 28%; in assay [2] it was 69.2%; in assay [3], 59.8%; in assay [4], 32.1%; in assay [5] it was 49.6%; in assay [6] it was 41.4%. Also, the results for the growth in assay [7] and in assay [8] were 105% and 95.8%, respectively.

With `O=C1N(Cc2ccccc2Cl)c2ccccc2C12NN=C(c1cccc(Cl)c1)S2` (stereo not drawn), the growth in assay [1] is 6.86% (active); in assay [2], -20% (active); in assay [3] it was 2.22% (active); in assay [4], 9.59% (active); in assay [5] it was 1.43% (active); in assay [6], 9.78% (active). Besides, the growth in assay [7] is -61% (active); in assay [8] it was 21.4%.

In the case of `OCCNCCCOc1ccc2ncnc(Nc3ccc(Oc4cccc(C(F)(F)F)c4)c(Cl)c3)c2c1`, the growth in assay [1] was 38.7%; in assay [2] it was 95.6%; in assay [3] it was -65.2% (active); in assay [4], -84.2% (active); in assay [5], -40% (active); in assay [6] it was 12.7%. Further, the results for the growth in assay [7] and in assay [8] were -75.1% (active) and 3.05% (active), respectively.

Consider `C=C1C(=O)O[C@H]2[C@H]1CC/C(COC(=O)NCc1ccc(Cn3c(=O)sn(CCI)c3=O)cc1)=C\CC[C@@]1(C)O[C@@H]21`, for which the growth in assay [1] is 27.1%; in assay [2], 69.8%; in assay [3] it was 57.1%; in assay [4] it was -2.89% (active); in assay [5], 24.7%; in assay [6] it was 20%. Further, the values for the growth in assay [7] and in assay [8] were 107% and 91.5%, respectively.

With `CCOC(=O)c1cc(-c2ccc([N+](=O)[O-])cc2)n(-c2ccc(C(=O)O)c(O)c2)c1C`, the growth in assay [1] is 38.2%; in assay [2], 95.7%; in assay [3], 50.6%; in assay [4], 93.2%; in assay [5] it was 53.9%; in assay [6], 49.4%. The figures for the growth in assay [7] and in assay [8] were 98.9% and 86.8%, respectively.

Regarding `C=CCn1cc(-c2nc3ccccc3s2)c2cc(-c3ccc4c5c(cccc35)C(=O)N(N)C4=O)ccc21`, the growth is 78.2% in assay [1]; 94.4% in assay [2]; 103% in assay [3]; 98.5% in assay [4]; 75.2% in assay [5]; 96.6% in assay [6]. Besides, the results for the growth in assay [7] and in assay [8] were 102% and 100%, respectively.

As to `CN1CCN(C(=O)OCc2ccc3c(Cl)cc(Cl)c(O)c3n2)CC1`, the growth was 58.6% in assay [1]; 87% in assay [2]; 60.5% in assay [3]; 52.4% in assay [4]; 43.6% in assay [5]; 32.9% in assay [6]. Besides, the growth is 74.4% in assay [7] and 48.7% in assay [8].

For `CC(C)=NNc1ccccn1`, the growth in assay [1] is 15.4%; in assay [2], 62.5%; in assay [3], 55.2%; in assay [4], 26.2%; in assay [5], 18%; in assay [6], 23.6%. Besides, the values for the growth in assay [7] and in assay [8] were 48.1% and 38.2%, respectively.

As to `N#Cc1c(-c2ccccc2)cc(-c2ccccc2)n(CCCCCC(=O)Nc2ccccc2N)c1=O`, the growth is 48.3% in assay [1]; 49.5% in assay [2]; 92.1% in assay [3]; 86.2% in assay [4]; 68.4% in assay [5]; 58.1% in assay [6]. Moreover, the figures for the growth in assay [7] and in assay [8] were 80.5% and 55.3%, respectively.

Turning to `c1ccc(C2=NN[C@H](c3cn(-c4ccccc4)nc3-c3ccccc3)C2)cc1`, the growth in assay [1] was 43.5%; in assay [2], 48.7%; in assay [3] it was 67%; in assay [4], 55.7%; in assay [5] it was 74.4%; in assay [6], 22.8%. Also, the growth in assay [7] was 64.6%; in assay [8], 62.8%.

For the compound `O=[N+]([O-])c1ccc(S(=O)(=O)N2CCN(C3=NS(=O)(=O)c4ccccc4N3c3ccccc3)CC2)cc1`, the growth in assay [1] is 115%; in assay [2] it was 99.8%; in assay [3], 97.2%; in assay [4], 103%; in assay [5], 101%; in assay [6], 91.2%. For the same compound, the results for the growth in assay [7] and in assay [8] were 91.3% and 110%, respectively.

Regarding `C=C1C(=O)O[C@H]2[C@H]1CC/C(COC(=O)CSCCSCC(=O)OC/C1=C/CC[C@@]3(C)O[C@H]3[C@H]3OC(=O)C(=C)[C@@H]3CC1)=C\CC[C@@]1(C)O[C@@H]21`, the growth in assay [1] was 29.5%; in assay [2], -16.3% (active); in assay [3], 34.3%; in assay [4], 2.85% (active); in assay [5] it was 18.1%; in assay [6] it was -31.6% (active). Moreover, the values for the growth in assay [7] and in assay [8] were 25.8% and 51.1%, respectively.

As to `CC(C)OC(=O)c1ccc2[nH]c(O)c(C(=Nc3ccc(N(C)C(=O)CN4CCN(C)CC4)cc3)c3ccccc3)c2c1`, the growth in assay [1] is -47.7% (active); in assay [2], -78.8% (active); in assay [3] it was -92.6% (active); in assay [4], -64.6% (active); in assay [5], -65.5% (active); in assay [6], -47.9% (active). For the same compound, the growth in assay [7] is -84.2% (active); in assay [8], -43.2% (active).

As to `Fc1cccc(CNc2c3ccccc3nc3ccccc23)c1F`, the growth in assay [1] is 68.3%; in assay [2], 90.6%; in assay [3], 87.3%; in assay [4], 41.4%; in assay [5], 29.8%; in assay [6], 17.5%. Also, the growth is 58.4% in assay [7] and 87% in assay [8].

With `COc1ccc(/C=C2\COc3ccc(O)c(O)c3C2=O)cc1`, the growth was 6.94% (active) in assay [1]; -6.78% (active) in assay [2]; 11% in assay [3]; 6.34% (active) in assay [4]; 19% in assay [5]; 10.8% in assay [6]. The growth in assay [7] is 50.7%; in assay [8] it was 8.91% (active).

In the case of `Cn1cc(-c2csc(-c3ccc(Cl)cc3)n2)c2cccnc21`, the growth in assay [1] was -23.5% [100 µM] (active); in assay [2], -38.1% [100 µM] (active); in assay [3], -6.61% [100 µM] (active); in assay [4] it was -62% [100 µM] (active); in assay [5] it was -35.2% [100 µM] (active); in assay [6] it was -62% [100 µM] (active). Moreover, the growth was -91.9% [100 µM] (active) in assay [7] and -82.4% [100 µM] (active) in assay [8].

For the origin of these results see PubChem BioAssay (NCI).
